Survival data for 64 compounds are collected here from PubChem BioAssay AID463173 (ICCB-Longwood Screening Facility, Harvard Medical School, 2010).

In all, about 52,000 compounds went through this assay and about 4,300 (8.3%) were called active. Shown is part of a subset that was picked to be rich in actives. A number with no mark means an inactive call. Rule as the data show it: active = survival mostly below about 52% (no sharp cut-off); inactive = mostly above about 56%.

The subject of the experiment is DeltatarO mutant. Nature of the experiment: growth inhibition of S. aureus wild type versus tarO mutant, primary screen, teichoic acid synthesis inhibitors, RN4220, OD600 (AID 463173). Particulars: OD600, 18 h, stronger effect = lower value, screened at 18.75 µg/mL (by protocol).
With `CC(C)c1ccc(NC(=O)c2ccc(F)c(S(=O)(=O)N3CCCC3)c2)cc1`, the survival was 74%. Take `C=CCc1ccccc1OCC(O)CN1CCN(c2ccccc2)CC1` (centres undefined): the survival is 83%. Take `Cc1cc(C)c(NC(=O)Nc2csc3c2CCCC3)c(C)c1`: the survival was 78%. The same measure for `CCOCCCNC(=O)CN1C(=O)COc2ccc(S(=O)(=O)N3CCCC3)cc21`: 87%; for `CN(c1ccc(C(=O)NCc2cccnc2)cc1)S(C)(=O)=O`: 73%; for `COC(=O)c1ccccc1NC(=O)CCC(=O)N1CCOc2ccccc21`: 65%.

On to `COc1ccc(Cc2nc3ccc(C(=O)NCCc4ccc(Cl)cc4)cc3o2)cc1`, for which the survival was 75%. In the case of `CC1(C)c2ssc(=S)c2-c2ccccc2N1C(=O)CSC#N`, the survival is 106%. The same measure for `O=C(NCCOCCn1c(=O)oc2ccccc21)Nc1cccc(Cl)c1`: 75%; for `CCc1ccc(NC(=O)CC2C(=O)N(c3ccc(OC)cc3)C(=O)N2Cc2ccc(OC)cc2)cc1` (centres undefined): 100%; for `CCOC(=O)c1c(SCC(=O)Nc2cccc(C)c2C)nc(=O)[nH]c1C`: 67%. To `CCN(CCCNC(=O)CN1N=C(c2ccccc2)CCC1=O)c1ccccc1` belongs -5% (active).

Take `Cc1cc(C)c(NC(=O)C(C)n2c(=O)cc(C)c3c(C)nn(-c4ccccc4)c32)c(C)c1` (centres undefined): the survival was 81%.

As to `Cc1cccc(CC(=O)NC2CC(=O)N(c3ccc4c(c3)OCCO4)C2)c1` (centres undefined), the survival was 72%. For `COCCN(Cc1ccco1)C(=O)c1cc2c(=O)[nH]c3ccc(C)cc3c2s1`, the survival is 53%.

On to `Cc1nn(-c2ccccc2)c2sc(C(=O)Nc3ccc(Br)cc3)cc12`, for which the survival is 26% (active). Regarding `CCNc1ccc(-c2nc(-c3ccccn3)no2)cc1[N+](=O)[O-]`, the survival was 60%. As to `COc1cccc(CN2C(=O)c3ccccc3Sc3ccc(C(=O)N(C)Cc4ccccc4)cc32)c1`, the survival is 79%.

Take `COc1cc(C(=O)Nc2ccc(-c3nc4cc(C)c(C)cc4o3)cc2)cc(OC)c1OC`: the survival is 59%. To `COc1ccccc1CNC(=O)c1ccc2c(c1)N(Cc1c(F)cccc1Cl)C(=O)CS2` belongs 43% (active); to `COC(=O)c1ccc(OCC2c3cc(OC)c(OC)cc3CCN2C(=O)COc2ccc(Cl)cc2)cc1` (centres undefined), 78%; to `Cc1ccc(-c2cc(C(F)(F)F)n3nc(C(=O)Nc4ccc(Cl)cc4Cl)cc3n2)cc1`, 81%.

`COc1ccccc1-c1nc2c(c(SCc3cc(C)ccc3C)n1)Cc1c(CO)cnc(C)c1O2`: the survival was 41% (active). On to `Cc1ccc(-c2nc(S(=O)(=O)c3ccc(C)cc3)c(N3CCCCCC3)o2)cc1`, for which the survival was 70%. Consider `Cc1ccc(S(=O)(=O)c2nc(-c3ccco3)oc2SC(C)C)cc1`, for which the survival was 47%. For `O=C(NCc1cccc(Cl)c1)C1CCCN(c2nn3cc(-c4ccc(F)cc4)nc3s2)C1` (centres undefined), the survival is 87%. For `O=C(NCc1ccccc1)c1ccc2c(c1)N(Cc1cccc(Cl)c1)C(=O)c1ccccc1S2(=O)=O`, the survival is 93%.

For `O=C(NC1CC(=O)N(c2ccc(F)cc2)C1)C(c1ccccc1)c1ccccc1` (centres undefined), the survival is 124%.

As for `Cc1ccc(-c2cc(C(=O)NCc3cnn(C)c3C)c3ccccc3n2)cc1C`, the survival is 49% (active). For `CCN1c2ccccc2-c2nc(SCC(=O)Nc3ccc(C)c(Cl)c3)ncc2S1(=O)=O`, the survival was 25% (active). Take `O=C(CCC1N=C2c3ccccc3N=C(SCc3ccc(F)cc3)N2C1=O)NCc1cccs1` (centres undefined): the survival was 135%.

Consider `CCc1ccccc1NC(=O)Nc1ccc2c(c1)N(CC)C(=O)c1ccccc1S2`, for which the survival was 41% (active).

Regarding `Cc1ccc(NS(=O)(=O)c2ccc3[nH]c4c(c3c2)CCCCCC4)cc1Cl`, the survival was 72%.

For `CCOc1ccccc1NC(=O)C1=C(C)Nc2ncnn2C1c1cccs1` (centres undefined), the survival was 37% (active).

For `COc1ccc(-n2c(SCC(=O)N3CCc4ccccc43)nc3c([nH]c4ccccc43)c2=O)cc1`, the survival is 92%. As for `CCC(c1nnnn1Cc1ccccc1)N(Cc1cccs1)Cc1cc2ccc(C)cc2[nH]c1=O` (centres undefined), the survival was 103%. The same measure for `O=C(c1cccs1)N1CCC(Cc2ccccc2)CC1`: 86%; for `CCCSc1nnc(NC(=O)Cc2coc3cc(C)ccc23)s1`: 85%; for `COc1cccc(Nc2nc(-c3ccccc3)c3cc(C)ccc3n2)c1`: 12% (active). Take `Cc1ccc(N2CCN(S(=O)(=O)c3nnc(NC(=O)c4cccc(F)c4)s3)CC2)cc1`: the survival is 57%. `COc1cccc(NC(=O)CSc2nc(C)c(Cc3ccccc3)c(=O)[nH]2)c1`: the survival was 58%. In the case of `COc1ccc(-c2cc(C(F)(F)F)nc(SCC(=O)NCCc3ccccc3)n2)cc1`, the survival was 121%. With `CCCn1c2ccccc2c2cnn(CC(=O)NCc3ccccc3Cl)c(=O)c21`, the survival is 108%. `COc1cc(NC(=O)CC2C(=O)N(c3cccc(C)c3)C(=O)N2Cc2ccco2)cc(OC)c1` (centres undefined): the survival was 101%. Regarding `Cc1cccc(CNC(=O)Cn2nc(C)n3c(cc4cc(F)ccc43)c2=O)c1`, the survival is 77%. Turning to `CC(NC(=O)c1ccc2c(c1)CCN2S(C)(=O)=O)c1ccccc1` (centres undefined), the survival was 91%. The same measure for `CCOc1ccc(CCNC(=O)c2ccc3nc(CC)c(CC)nc3c2)cc1`: 91%. Consider `Cc1[nH]c2ccccc2c1C1(O)C(=O)N(Cc2ccccc2Cl)c2ccccc21` (centres undefined), for which the survival is 51%. The same measure for `CN(C)S(=O)(=O)c1ccc(S(=O)(=O)N(CC(=O)Nc2ccccc2)C2CC2)cc1`: 94%. For the compound `CCc1cccc(C)c1NC(=O)Cn1ccn(Cc2ccc(Cl)cc2)c(=O)c1=O`, the survival was 41% (active).

As for `COc1ccc(Cl)cc1NC(=O)N1CCC(CN2CCc3ccccc3C2)CC1`, the survival is 109%. The same measure for `CC(=O)c1ccc(NC(=O)CCc2c(C)nn(-c3ccc4nncn4n3)c2C)cc1`: 91%. Take `COc1ccccc1-c1cc(C(F)(F)F)nc(S(=O)(=O)CCCC(=O)Nc2cc(OC)c(OC)c(OC)c2)n1`: the survival was 134%. The same measure for `Cc1ccccc1CS(=O)(=O)Cc1ccc(C(=O)NCCc2ccccc2)o1`: 86%; for `Cc1cccc(N2CCN(C(=O)CCS(=O)(=O)c3ccc4c(c3)CC(=O)N4C)CC2C)c1` (centres undefined): -2% (active). As for `CCCCc1c(C)[nH]c2ccccc2c1=O`, the survival is 83%. As for `O=C1c2ccccc2-c2onc3c(Br)cc(NC4CCCCC4)c1c23`, the survival was 101%. Regarding `CCOc1nc(Nc2ccccc2)nc(OCC)n1`, the survival is 115%. For `Cc1ccc(CSc2ncc(Cl)c(C(=O)Nc3sc4c(c3C(N)=O)CCCC4)n2)cc1`, the survival is 105%. For `COc1ccc(-n2ccnc2SCC(=O)Nc2cccc(OC)c2)cc1`, the survival is 98%. The same measure for `c1ccc2c(c1)[nH]c1nc(NN=C3CCC(=NNc4nnc5c(n4)[nH]c4ccccc45)CC3)nnc12`: 93%. With `COc1ccc(Cl)cc1NC(=O)CN(c1cc(C)cc(C)c1)S(=O)(=O)c1c(C)n[nH]c1C`, the survival was 9% (active). As for `COc1ccc(-c2noc(C3CC(=O)N(c4cc(C)cc(C)c4)C3)n2)cc1` (centres undefined), the survival is 91%. In the case of `Cc1ccc(NC(=O)c2cccc3c(=O)c4c([nH]c23)CCCC4)c(C)c1`, the survival was 69%.
